# Values without a mark were called inactive.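 The calls were made as follows: active = at least 20% inhibition of 6-phosphogluconate dehydrogenase activity; inactive = the rest.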
# Target: 6-phosphogluconate dehydrogenase, decarboxylating (Homo sapiens) (UniProt P52209)
# Test: inhibition of human phosphogluconate dehydrogenase – biochemical, recombinant enzyme, NADPH absorbance, primary screen (AID 1159550)
# Conditions: recombinant 6PGD, NADPH absorbance 341 nm; at 10 µM; hits give high values
# Sequence of 6-phosphogluconate dehydrogenase, decarboxylating (Homo sapiens) (P52209 whole entry, looked up): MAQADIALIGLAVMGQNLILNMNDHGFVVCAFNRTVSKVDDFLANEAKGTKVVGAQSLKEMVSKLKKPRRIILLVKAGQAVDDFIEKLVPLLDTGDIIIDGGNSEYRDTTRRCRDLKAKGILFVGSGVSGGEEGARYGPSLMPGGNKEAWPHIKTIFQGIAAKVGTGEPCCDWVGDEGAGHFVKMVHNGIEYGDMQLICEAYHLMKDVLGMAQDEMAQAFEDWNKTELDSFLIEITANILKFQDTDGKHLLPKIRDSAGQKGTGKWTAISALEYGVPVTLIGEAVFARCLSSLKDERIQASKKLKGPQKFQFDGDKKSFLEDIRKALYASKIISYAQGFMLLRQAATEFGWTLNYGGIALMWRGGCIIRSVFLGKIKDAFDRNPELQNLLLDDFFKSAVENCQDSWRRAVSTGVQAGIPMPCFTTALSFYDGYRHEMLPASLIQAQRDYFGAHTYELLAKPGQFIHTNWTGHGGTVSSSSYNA
row,Structure (SMILES),inhibition [%]
1,CCc1cccc(CC)c1N(COC)C(=O)CCl,-1.98
2,COC1C(O)C(O[C@H]2CC[C@]3(C=O)C4C(OC(C)=O)C[C@]5(C)[C@@H](C6=CC(=O)OC6)CC[C@]5(O)C4CC[C@]3(O)C2)OC(C)C1OC(C)=O (stereo partly specified),10.3
3,CC(C)OC(=O)Nc1cccc(Cl)c1,-6.1
4,ClC1=C(Cl)C2(Cl)C3C(Cl)C=CC3C1(Cl)C2(Cl)Cl (stereo unspecified),0.441
5,CCC1C2CC3C4N(C)c5ccccc5C45CC(C2C5O)N3C1O (stereo unspecified),6.73
6,COc1c2c(cc3c1OCO3)[C@]13C=C[C@H](OC)C[C@H]1N(C2)C[C@@H]3O,-2.74
7,CC(=O)OC1CCC2(C)C(=CCC3C4CCC(=O)C4(C)CCC32)C1 (stereo unspecified),2.3
8,CC[C@H](C)C(=O)O[C@@H]1C[C@@]2(C)[C@H](c3ccoc3)OC(=O)C[C@]23OC2(C)O[C@@]34[C@H](OC(=O)C(C)C)C3(O)[C@@H](OC(=O)[C@@]5(C)O[C@@H]5C)C5(C)C[C@]3(O)[C@](C)([C@H]5CC(=O)OC)[C@@]14O2 (stereo partly specified),3.98
9,C[C@@H]1OC(O[C@H]2CC[C@]3(C=O)[C@H]4CC[C@]5(C)C(C6=CC(=O)OC6)CC[C@]5(O)[C@@H]4CC[C@]3(O)C2)[C@H](O)[C@H](O)[C@H]1O (stereo partly specified),2.25
10,C#CCOS(=O)OC1CCCCC1Oc1ccc(C(C)(C)C)cc1 (stereo unspecified),-21.1
11,CCCCN(CC)c1c([N+](=O)[O-])cc(C(F)(F)F)cc1[N+](=O)[O-],-9.8

# — PubChem BioAssay
